The whole screen tested about 330,000 compounds, of which about 1,900 (0.58%) were called active. Another 4% or so got no clear call; they are omitted. These entries were drawn from the full list. Entries with a potency or affinity are not part of this list. Unmarked numbers belong to inactive results. Cut-off read from the data, not from the text of the source: inconclusive = inhibition above about 70% without an active follow-up result; inactive = below that.

The nature of the assay: M. tuberculosis growth inhibition, HTS (AID 449762).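 Note: bacterial growth assessed after seven days of incubation.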 To be noted: M. tuberculosis H37Rv growth inhibition, 7H9 media; at 25 µM; hits give high values.
As to `CN(c1ccccc1)S(=O)(=O)c1ccc(C(=O)OCC(=O)NC(N)=O)cc1`, the inhibition (in general, the relative decrease from the control value, in per cent) is 1%. Turning to `COc1ccc(-c2c(C(=O)O)c(C(=O)O)c3n2CCC3)cc1`, the inhibition was 0.3%. With `Cc1ccc(CSc2ncn(-c3ccccc3)n2)cc1`, the inhibition was -2.76%. For the compound `CC(C)(C)c1ccc(NC(=O)CCNC(=O)c2ccco2)cc1`, the inhibition is 1.96%.

On to `Cc1cc(C)c(S(=O)(=O)Nc2ccc(Cl)cn2)c(C)c1`, for which the inhibition was 2.9%. For the compound `CCN(CC(=O)Nc1ccccc1OC)C(=O)CCOc1ccc(C(C)(C)C)cc1`, the inhibition is -2.92%. In the case of `O=[N+]([O-])c1cc(S(=O)(=O)N2CCCCC2)ccc1NCCN1CCOCC1`, the inhibition is -0.42%. For `CCC(=O)Nc1cccc(-c2ccc(N3CCCCC3)nn2)c1`, the inhibition is 2.67%. For the compound `O=C(Nc1cccc(-c2ccc(N3CCCCC3)nn2)c1)C(F)(F)F`, the inhibition was 5.09%. The result for `COc1cccc(C(=O)/C=C/Nc2ccc(S(=O)(=O)Nc3nc(C)cc(C)n3)cc2)c1` reads 1.1%; that for `O=C1NC[C@H](c2ccccc2)N(CCc2cc(C(F)(F)F)cc(C(F)(F)F)c2)C1=O`, 2.8%. The result for `FC(F)(F)c1cc(CCN2C(=S)NC[C@@H]2c2ccccc2)cc(C(F)(F)F)c1` reads -1.12%. Regarding `CN(C)S(=O)(=O)c1cccc(NC(=O)c2ccc(OC(F)(F)F)cc2)c1`, the inhibition is 5.44%. The result for `O=C(O)C1=C[C@H](c2coc3ccccc3c2=O)C[C@H](OCCCCO)O1` reads -1.88%; that for `CCOC(=O)N1CCN(C(=O)/C(=C/c2ccc(OC)cc2)NC(=O)c2ccccc2)CC1`, 1.93%; that for `O=C(CN1CCC(C(O)(c2ccccc2)c2ccccc2)CC1)Nc1cc(Cl)ccc1Cl`, 54.5%. As to `Cc1cc(Cl)ccc1NC(=O)CN1CCC(C(O)(c2ccccc2)c2ccccc2)CC1`, the inhibition was 46%. Turning to `COCCCNC(=O)c1ccc(-c2csc(C)n2)cc1`, the inhibition was 2.89%.

Turning to `Cc1ccc(NC(=O)CN2CCOCC2)cc1S(=O)(=O)N1CCCCC1`, the inhibition was -0.79%.

Turning to `COCCN(C(=O)COC(=O)CCc1ccc(OC)cc1)c1c(N)n(Cc2ccccc2)c(=O)[nH]c1=O`, the inhibition is -4.28%.

Consider `CCCNC(=O)c1ccc2c(=O)n(Cc3ccco3)c(=S)[nH]c2c1`, for which the inhibition was 4.3%. With `Cc1ncoc1C(=O)N1CCCC(C(=O)c2ccc(-c3ccccc3)c(F)c2)C1` (stereo not drawn), the inhibition was 10.4%. `COc1ccc2cc(C(=O)C3CCCN(C(=O)c4cncs4)C3)ccc2c1` (stereo not drawn): the inhibition was 0.43%. On to `Cc1ccc(NC(=O)NCc2ccncc2)cc1Cl`, for which the inhibition was 4.38%. As to `Cc1cc(C)c(NC(=O)CN(C)CC(=O)Nc2cccc(S(=O)(=O)N(C)c3ccccc3)c2)c(C)c1`, the inhibition was 1.14%.

Take `CN(CC(=O)Nc1ccccc1Cl)C(=O)CSc1ncc(C(F)(F)F)cc1Cl`: the inhibition is 3.84%.

As to `Cc1cc(Cl)ccc1NC(=O)COC(=O)c1cc([N+](=O)[O-])ccc1N1CCOCC1`, the inhibition was -0.98%. On to `N#CCCn1cc(C(=O)NCc2ccccc2)c(-c2ccc3c(c2)OCCO3)n1`, for which the inhibition is -3.92%. The result for `CCN(c1ccccc1)S(=O)(=O)c1ccc(C(=O)Nc2nnc(-c3ccco3)o2)cc1` reads 12.1%; that for `CN(C)S(=O)(=O)c1ccc(C(=O)Nc2nnc(-c3ccco3)o2)cc1`, 70.1%; that for `O=C(NCCNC(=O)c1ccc(Cl)cc1Cl)c1ccco1`, 2.57%. Consider `O=C(O)c1cnn2cc(-c3[nH]ncc3[N+](=O)[O-])cnc12`, for which the inhibition is 0.22%. As for `Cc1cccc(N2CC(C(=O)Nc3nccs3)CC2=O)c1C` (stereo not drawn), the inhibition is 4.15%. For the compound `CCOC(=O)C1(Cc2ccc(Cl)cc2)CCN(C(=O)c2cnc(C)cn2)CC1`, the inhibition is -0.58%. Regarding `CSc1ccc(CNC(=O)C2CCC(=O)N(Cc3cccc(F)c3)C2)cc1` (stereo not drawn), the inhibition was -1.72%. For the compound `Cn1cc(CNC(=O)C2CCC(=O)N(Cc3cccc(C(F)(F)F)c3)C2)cn1` (stereo not drawn), the inhibition is -6.46%.

As to `Cc1ccc2nc(NCc3ccccc3)c(C=O)c(=O)n2c1`, the inhibition was 2.81%.

As to `C[C@H](NC(=O)NCc1ccc(F)cc1)C(=O)O`, the inhibition was -0.83%.

Take `Nc1nc2ccccc2n1C(=O)c1cccs1`: the inhibition is 10.2%. In the case of `COc1ccc(C(=O)n2c(N)nc3ccccc32)cc1OC`, the inhibition was 44.1%. Consider `c1cc2c3c(cccc3c1)C(N1CCCCC1)=N2`, for which the inhibition was -4.9%. For `c1cc2c3c(cccc3c1)C(N1CCOCC1)=N2`, the inhibition was -3.61%.

As for `Cc1cc(NC(=O)CSc2cn(CCNC(=O)c3ccc(Cl)cc3)c3ccccc23)no1`, the inhibition was -7.12%.

In the case of `c1cncc(-c2nc(NCC3CCCO3)c3ccccc3n2)c1` (stereo not drawn), the inhibition was 6.22%.

In the case of `O=[N+]([O-])c1ccc(-c2nc(NCC3CCCO3)c3ccccc3n2)cc1` (stereo not drawn), the inhibition is 2.21%. As to `C=CCN1C(=O)C(CC(=O)Nc2ccc(OC)cc2)N(Cc2ccco2)C1=S` (stereo not drawn), the inhibition was -5.03%. Regarding `O=C(O)CCNS(=O)(=O)c1ccccc1C(F)(F)F`, the inhibition was -11.5%. The result for `c1ccc(NCCCNc2ccccc2)cc1` reads 2.48%; that for `COc1cc(CNc2ncn[nH]2)cc(Br)c1OC`, -1.3%; that for `Cc1c(OCc2ccccc2)c(=O)ccn1Cc1ccccc1`, 18%. As for `Cc1ccc(Cn2ccc(=O)c(OCc3ccccc3)c2C)cc1`, the inhibition is -1.87%.

Take `CC1(CCc2ccccc2)NC(=O)N(CC(=O)N2CC(=O)Nc3ccccc32)C1=O` (stereo not drawn): the inhibition is -6.43%. `Cc1cc(NC(=O)Cn2cnc3sccc3c2=O)no1`: the inhibition is -4.01%. `O=C(O)c1ccccc1C(=O)N1N=C(c2ccccc2)CC1c1ccccc1O` (stereo not drawn): the inhibition was 0.11%. Consider `C=CCSc1nnc(COc2ccc(=O)n(-c3ccccc3)n2)n1CC`, for which the inhibition is 1.1%. The result for `CCC(=O)Nc1nc2nc(C)cc(=O)n2[nH]1` reads -0.66%. With `Cc1cc(=O)n2[nH]c(NCc3c(F)cccc3Cl)nc2n1`, the inhibition was 11.1%.

As for `Cc1ccc2nc(Nc3ccc(Cl)cc3)c3nncn3c2c1`, the inhibition is 7.65%. As to `O=C(NCCc1ccccc1)[C@@H]1CC=C[C@@H]2CCN(Cc3ccccc3)C(=O)[C@@H]21`, the inhibition is 1.96%. The result for `COc1ccc(CN2CC[C@H]3C=CC[C@@H](C(=O)NCCc4ccccc4)[C@H]3C2=O)cc1OC` reads -2.75%; that for `C=C(Cl)CSC(=S)N(CC)CC`, 14%; that for `CCN(CC)C(=S)SCC(=O)c1ccccc1`, 3.47%. `CCOC(=O)C1CCN(C(=O)CCc2nnc3ccc(N4CCC(C)CC4)nn23)CC1`: the inhibition is 1.94%. In the case of `CCC(C)(C)NC(=O)C(C)OC(=O)c1nsc(Cl)c1Cl` (stereo not drawn), the inhibition is -2.01%. The result for `O=C(N/N=C/c1ccco1)c1cc(-c2ccc3ccccc3c2)n[nH]1` reads 14.2%; that for `Cc1ccc(-c2cc(C(=O)N/N=C/c3ccco3)[nH]n2)cc1`, -2.14%. For `CN(C)C(CNC(=O)c1coc2ccccc2c1=O)c1ccccc1` (stereo not drawn), the inhibition was 8.82%. For the compound `COC(=O)C1=C(c2ccc(OCc3ccccc3)cc2)C[C@@H]2CC[C@H]1N2C(=O)NCCCc1ccccc1`, the inhibition is -6.15%. On to `COC(=O)C1=C(c2ccc(OCc3ccccc3)cc2)C[C@@H]2CC[C@H]1N2C(=O)NCc1ccccc1`, for which the inhibition was -9.3%.

For the compound `COc1ccc(CNC(=O)c2ccc(S(=O)(=O)NCc3ccco3)cc2)cc1`, the inhibition is 9.2%. As for `COc1ccc2cc(Br)ccc2c1CC(=O)N(C)C`, the inhibition is 8.82%.

Take `CCN(CC)C(=O)Cc1c(OC)ccc2cc(Br)ccc12`: the inhibition is -2.55%. As to `O=C(Nc1ccccc1C(F)(F)F)c1ccc2nccnc2c1`, the inhibition was -5.96%. The result for `Brc1ccc(/C=N/Nc2nncc(-c3ccccc3)n2)o1` reads -1.56%. In the case of `CC(=O)c1ccc(N2CCN(C(=O)C3CCN(S(=O)(=O)Cc4ccccc4)CC3)CC2)cc1`, the inhibition was -3.28%. Regarding `Cc1ccc(C(=O)Nc2cccc(C(F)(F)F)c2)cc1NC(=O)c1[nH]cnc1C(N)=O`, the inhibition was 1.02%. Turning to `Cc1ccc(C(=O)Nc2cccc(C(F)(F)F)c2)cc1Nc1cnccn1`, the inhibition is 0.61%. As to `COc1ccc(CN(Cc2ccccn2)S(=O)(=O)c2ccc(-n3cnnn3)c(OC)c2)cc1`, the inhibition is -8.37%.

On to `NS(=O)(=O)c1cccc(NC(=O)CCS(=O)(=O)c2ccc(Cl)cc2)c1`, for which the inhibition is -6.68%. The result for `COc1cccc(NC(=S)N2CCN(c3ccc([N+](=O)[O-])cc3)CC2)c1` reads 0.58%; that for `COc1cc(C(N)=O)cc(Br)c1OCc1ccccc1`, -3.08%; that for `O=C(Nc1ccccc1OCc1ccccc1)c1ccccc1Br`, 12.7%.

With `Cn1c(SCc2cccc(F)c2)nnc1-c1ccncc1`, the inhibition is -10.7%.

On to `NC1=NC(c2ccccc2Cl)n2c(nc3ccccc32)N1` (stereo not drawn), for which the inhibition is -5.58%. For `NC1=NC(c2ccc(Cl)cc2)n2c(nc3ccccc32)N1` (stereo not drawn), the inhibition is -2.59%. In the case of `Cc1ccc(OCCNC(=O)CNC(=O)c2ccc(Cl)c([N+](=O)[O-])c2)cc1`, the inhibition is -8.16%.

As for `CC1CCCC(C)N1C(=O)CN1c2cccc3cccc(c23)S1(=O)=O` (stereo not drawn), the inhibition is -12.9%. The result for `CC(C)NCc1nnc(-c2ccc(Cl)cc2)o1` reads 0.17%; that for `CCOC(=O)N1CCN(Cc2nc(N)nc(Nc3ccc(Cl)cc3)n2)CC1`, -0.66%; that for `Cc1cc(OCC(=O)O)c2ccccc2n1`, -2.82%.

For the compound `Cc1cc(OCC(=O)O)c2cccc(C)c2n1`, the inhibition is -5.96%. As to `CCOc1ccc(S(=O)(=O)NCc2cccnc2)cc1NC(=O)c1ccccc1F`, the inhibition was -11.4%. As to `C=CCc1cc(C)ccc1OCCOCCn1ccnc1`, the inhibition was -4.55%.

The values above are taken from PubChem BioAssay AID449762 (Southern Research Specialized Biocontainment Screening …, 2010).
